The list is not random: actives were taken first. Their share in the collection is about 3.2%.
TROY NFkB inh = TROY signaling inhibition; inhibition, % at 10 µM; Q293 LMP1-TROYcd NF-kB luciferase reporter, 4 h; AID 1347056; 360,000 tested, 0.98% active;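 active = compounds whose plate-normalised and pattern-corrected inhibition of the luciferase reporter signal at the single screening dose is 50% or more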
TWEAK Fn14 block = blocks TWEAK-Fn14 interaction in a reporter cell assay. TWEAK-stimulated Fn14 reporter cells, luciferase luminescence, 8 h. inhibition, % at 10 µM. 360,000 tested, 2% active; in the data active = inhibition above about 50%
PAX8 inh HTS = inhibitors of PAX8 transcriptional activity in RMG-I cells; RMG-I TPO-luciferase reporter, SteadyGlo, 24 h; inhibition, % at 12.6 µM; 360,000 tested, 1.2% active;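 active = mean replicate inhibition at least 60% with every replicate also reaching 60%; inconclusive = only one of the two criteria is met; inactive = mean below 60% and not all replicates reaching 60%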;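 note: luciferase light reporting Pax8 driven TPO promoter activity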
LGR2 inh = Drosophila LGR2 receptor signaling inhibition. HEK293 LGR2, CRE-luciferase, bursicon-stimulated, 4 h. inhibition, % at 9.99 µM. 380,000 tested, 0.35% active. AID 720647;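 active = drop in luminescence signal, shown as inhibition above about 50% in the replicate tests, limit read from the data, passing the limit was not always enough; inconclusive = probably only some replicates passing the limit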;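 note: agonist challenge used bursicon conditioned medium at about half maximal strength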
EBV LMP1 NFkB = Epstein-Barr LMP1 NF-kappaB reporter inhibition; LMP1-induced NF-kappaB luciferase reporter cells, luminescence; inhibition, % at 12.5 µM; 350,000 tested, 0.69% active; AID 504558; in the data active = inhibition above about 41%; inconclusive = no clear call, values can overlap the other calls
EWS-Fli block = EWS/Fli transcriptional activity inhibition. A673 NR0B1-luciferase reporter, viability-normalised. inhibition, % at 12.6 µM. 350,000 tested, 0.67% active. AID 651661;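 active = mean inhibition of at least 50% after viability correction, with every replicate also passing that limit; inconclusive = mean reaches 50% but only one of two replicates passes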;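 note: firefly luciferase signal divided by Alamar Blue viability fluorescence both relative to DMSO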
Hits are given with their value; ! = not active in a repeat.

CCc1nc(SCc2ccc(C(=O)OC)o2)n[nH]1 was read as TROY NFkB inh inactive, TWEAK Fn14 block inactive, PAX8 inh HTS inactive, LGR2 inh inactive, EBV LMP1 NFkB inactive and EWS-Fli block inactive.
`C[C@@H]1CCCCO[C@@H](CN(C)C(=O)Nc2ccc(F)cc2)[C@H](C)CN([C@@H](C)CO)C(=O)c2cc(NC(=O)Nc3ccc(C(F)(F)F)cc3)ccc2O1` gave PAX8 inh HTS 78.3, LGR2 inh inactive and EWS-Fli block inactive.
For Cc1ccc(S(=O)(=O)N2C[C@H]3n4c(=O)ccc(=O)n4C[C@H](OC(=O)NCc4ccccc4)[C@@]3(O)C2)cc1 the results were TROY NFkB inh inactive, TWEAK Fn14 block inactive, PAX8 inh HTS inactive, LGR2 inh inactive, EBV LMP1 NFkB inactive and EWS-Fli block inactive.
CCc1ccc(Nc2n[n+](-c3ccccc3)c(-c3ccc(N(CC)CC)cc3)s2)cc1 was read as TROY NFkB inh inactive, TWEAK Fn14 block inactive, PAX8 inh HTS 82, LGR2 inh inactive, EBV LMP1 NFkB inactive and EWS-Fli block inactive.
For CC(=O)Nc1ccc2c(c1)C(=O)N(C)[C@@H]1CC[C@@H](CC(=O)NCC3CCCCC3)O[C@H]1CO2 the results were PAX8 inh HTS inactive, LGR2 inh inactive and EWS-Fli block inactive.
Screening COc1ccc(COc2cc(-c3cccc(OC)c3)nc3ccc(NC(=O)c4ccc(Cl)cc4)cc23)cc1 returned TROY NFkB inh inactive, TWEAK Fn14 block inactive, PAX8 inh HTS inactive, LGR2 inh inactive, EBV LMP1 NFkB inactive and EWS-Fli block 57.
Screening O=S(=O)(Nc1cccc(-c2cn3cccnc3n2)c1)c1ccc(Cl)cc1 returned TROY NFkB inh inactive, TWEAK Fn14 block inactive, PAX8 inh HTS 132, LGR2 inh inactive, EBV LMP1 NFkB inactive and EWS-Fli block inactive.
C[C@@H]1CCCCO[C@H](CN(C)Cc2ccc(C(F)(F)F)cc2)[C@@H](C)CN([C@@H](C)CO)C(=O)c2cc(NC(=O)Cc3ccccc3)ccc2O1 was read as PAX8 inh HTS 85.1, LGR2 inh inactive and EWS-Fli block inactive.
O=C(C[C@H]1CC[C@@H]2[C@H](COC[C@@H](O)CN2C(=O)Nc2ccc(Cl)c(Cl)c2)O1)NCc1ccc(Cl)cc1 was read as PAX8 inh HTS inactive, LGR2 inh inactive and EWS-Fli block inactive.
For Nc1ncnc2c1C1(CCCCC1)Cc1ccccc1-2 the results were TROY NFkB inh 59.0, TWEAK Fn14 block 59.0, PAX8 inh HTS inactive, LGR2 inh inactive and EBV LMP1 NFkB inactive.
`COc1ccc(OC)c(S(=O)(=O)Nc2cc3c4c(c2)C(C)C(=O)N4CCC3)c1` (configuration not stated) gave TROY NFkB inh 57, TWEAK Fn14 block inactive, PAX8 inh HTS inactive, LGR2 inh inactive, EBV LMP1 NFkB inactive and EWS-Fli block inactive.
For C[C@H]1CN([C@@H](C)CO)C(=O)c2cccc(NC(=O)c3ccc(-c4nccs4)cc3)c2O[C@H]1CN(C)C(=O)Nc1ccc(F)cc1 the results were PAX8 inh HTS inactive, LGR2 inh inactive and EWS-Fli block inactive.
Screening CCOc1ccc2nc(Nc3nc(CSc4nnnn4-c4ccccc4)cc(=O)[nH]3)nc(C)c2c1 returned TROY NFkB inh inactive, TWEAK Fn14 block inactive, PAX8 inh HTS inactive and EBV LMP1 NFkB inactive.
For O=C(CSc1ncnc2ccccc12)c1ccc2c(c1)OCCO2 the results were TROY NFkB inh 54.3, TWEAK Fn14 block inactive, PAX8 inh HTS inactive, LGR2 inh inactive, EBV LMP1 NFkB inactive and EWS-Fli block inactive.
For COc1ccc(C#Cc2ccc3c(c2)O[C@@H](CN(C)C(C)=O)[C@@H](C)CN([C@H](C)CO)S3(=O)=O)cc1 the results were LGR2 inh inactive and EWS-Fli block inactive.
For COc1ccc(OC)c2c1C(=O)c1ccccc1C2=O the results were PAX8 inh HTS inactive.
Screening COc1ccc(CN(C)C[C@@H]2OCCCC[C@@H](C)Oc3ccc(NC(=O)Nc4cccc5ccccc45)cc3C(=O)N([C@@H](C)CO)C[C@H]2C)cc1 returned PAX8 inh HTS inactive, LGR2 inh inactive and EWS-Fli block 64.
CSc1ccc(Cn2c(C)c(C(=O)NCc3ccc(C(C)C)cc3)sc2=O)cc1 was read as TROY NFkB inh inactive, TWEAK Fn14 block inactive, PAX8 inh HTS inactive, LGR2 inh inactive and EWS-Fli block inactive.
Screening COc1ccc(OC)c(NC(=O)CSc2ncccn2)c1 returned TROY NFkB inh inactive, TWEAK Fn14 block inactive, PAX8 inh HTS inactive and EBV LMP1 NFkB inactive.
Cc1nn(-c2ccccc2Cl)c(Cl)c1/C=N/Nc1cccc(C(=O)O)c1 was read as TROY NFkB inh inactive, TWEAK Fn14 block inactive, PAX8 inh HTS inactive, LGR2 inh 80 and EBV LMP1 NFkB 69.
`O=C(C[C@H]1CC[C@@H]2[C@H](COC[C@H](O)CN2Cc2ccc(Oc3ccccc3)cc2)O1)N1CCc2ccccc2C1` gave PAX8 inh HTS inactive and EWS-Fli block inactive.
For CC(C)(C)C(=O)Nc1cc2nn(-c3ccccc3)nc2cc1Cl the results were TROY NFkB inh 91, TWEAK Fn14 block 108, PAX8 inh HTS 74 and EBV LMP1 NFkB 75.
C[C@@H]1CN([C@H](C)CO)C(=O)c2cccc(NC(=O)c3cnccn3)c2O[C@H]1CN(C)S(=O)(=O)c1ccc(F)cc1 was read as LGR2 inh inactive and EWS-Fli block inactive.
`CC1(C)CC(=O)C2=C(C1)OC1=C(C(=O)CC(C)(C)C1)C2c1ccc(O)cc1O` gave TROY NFkB inh 82, TWEAK Fn14 block 104 and EBV LMP1 NFkB inactive.
For Cc1ccc(/C=N/Nc2ccc(C(=O)O)cc2)o1 the results were TROY NFkB inh inactive, TWEAK Fn14 block inactive, PAX8 inh HTS inactive, LGR2 inh inactive, EBV LMP1 NFkB inactive and EWS-Fli block inactive.
Screening C[C@@H]1CN([C@H](C)CO)C(=O)c2cc(NC(=O)Nc3ccc4c(c3)OCO4)ccc2O[C@@H](C)CCCCO[C@H]1CN(C)Cc1ccc(C(F)(F)F)cc1 returned PAX8 inh HTS 85, LGR2 inh inactive and EWS-Fli block 66.
For O=C(CCl)N1c2ccccc2SCC1c1ccccc1 (configuration not stated) the results were TROY NFkB inh inactive, TWEAK Fn14 block inactive, PAX8 inh HTS inactive, LGR2 inh inactive, EBV LMP1 NFkB inactive and EWS-Fli block 61.4.
Screening COc1ccc(CN(C)C[C@@H]2OCCCC[C@H](C)Oc3ccc(NC(=O)Nc4cccc5ccccc45)cc3C(=O)N([C@@H](C)CO)C[C@@H]2C)cc1 returned PAX8 inh HTS inactive, LGR2 inh inactive and EWS-Fli block 65.
COc1cc(/C=N\NC(=O)c2ccc(-c3ccccc3)cc2)cc(OC)c1O was read as TROY NFkB inh inactive, TWEAK Fn14 block inactive, PAX8 inh HTS 75, LGR2 inh inactive, EBV LMP1 NFkB inactive and EWS-Fli block inactive.
`C[C@@H]1CN([C@H](C)CO)C(=O)c2cc(NC(=O)Nc3ccc(C(F)(F)F)cc3)ccc2O[C@@H](C)CCCCO[C@@H]1CN(C)Cc1ccc2c(c1)OCO2` gave PAX8 inh HTS 89, LGR2 inh inactive and EWS-Fli block inactive.

Bioassay records (PubChem)
